Shown is part of a subset that was picked to be rich in hits.
RBX1-CUL1 inh: human ROC1-CUL1 E3 ligase inhibition. inhibition, % at 10 µM. actives 0.6% (n = 140,000). in vitro K48 di-Ub FRET, acceptor:donor ratio, 45 min. P62877+Q13616; in the data active = inhibition above about 25%
Of the large screens only hits and unclear results are named; the others gave an inactive call.

C=CCN1C(=O)/C(=C\c2ccc(N(C)C)cc2)N=C1SCC(=O)Nc1ccccc1	none
Cc1cc(C)cc(N2C(=O)NC(=O)/C(=C/c3ccc(-c4cccc(C(=O)O)c4)o3)C2=O)c1	RBX1-CUL1 inh 85.1
CCN(CC)C(=O)Cn1cc(C(=O)NC2CCOC(C)(C)C2)nn1 (stereo not given)	none
Cc1cc(CNC(=O)c2ccccc2OC2CCN(S(C)(=O)=O)CC2)on1	none
Cc1c(Cl)cccc1N1C(=O)/C(=C/c2cc(C)n(-c3ccc(C#N)cc3)c2C)C(=O)NC1=S	none
O=C(CSc1nnc(Cc2ccccc2)o1)Nc1ccc(Cl)c(Cl)c1	RBX1-CUL1 inh 92
O=[N+]([O-])c1c(Br)ccc2ccccc12	none
CCc1cccc(C)c1-n1c(C)cc(/C=C2\C(=O)NC(=S)N(c3ccccc3F)C2=O)c1C	none
COC(=O)c1c(C)sc(-c2c(-c3cccc(OC)c3)[nH]c3c2c(=O)[nH]c(=O)n3C)c1O	none
Cc1ccsc1CNn1cnnc1SCc1ccc(Cl)cc1	none
CC1CCN(C(=O)c2c(NC(=O)c3ccccc3Cl)sc3c2CCC(C(C)(C)C)C3)CC1 (stereo not given)	none
O=C(O)c1cc2cc(Br)ccc2oc1=O	none
Cc1ccc(N2C(=O)/C(=C/c3ccc(-c4ccc(C(=O)O)cc4)o3)C(=O)N(c3ccccc3)C2=S)cc1C	none
CCCCC(=O)Nc1sc2c(c1C(=O)OCC)CCC/C2=N\O	none
Cc1ccc(S(=O)(=O)N=C2C=C(C3C(=O)CC(C)(C)CC3=O)C(=O)c3ccccc32)cc1	none
CC(C)N1C(=O)/C(=C/c2ccc3c(c2)OCO3)C(=O)N(Cc2ccco2)C1=O	RBX1-CUL1 inh 101.8
COC(=O)NNc1ccnc2cc(Cl)ccc12	none
Cc1ccc(N2C(=O)C(=O)N=C(Cl)C2Cl)cc1 (stereo not given)	none
CC(=O)N=C1C(=O)CC(C)(C)CC1O (stereo not given)	none
COc1ccc(C(=O)Nc2ccc3nc(SCC(=O)N4CCOCC4)sc3c2)cc1	none
O=C1NN(c2ccccc2)C(=O)/C1=C/c1cccc(OCc2ccc(Cl)c(Cl)c2)c1	none
C=C(C)Cn1c(=O)c2c(nc3n(C4CCCCC4)c(C)cn23)n(C)c1=O	none
N#C/C(=C/c1ccc([N+](=O)[O-])o1)C(=O)O	RBX1-CUL1 inh 73
CCCCOc1ccc(/C=C2/C(=O)N(c3cccc(Cl)c3C)N=C2C)cc1OC	none
Cc1ccc(-c2cn3c(n2)sc2cc(C(=O)NCCCN4CCCCCC4)ccc23)cc1	RBX1-CUL1 inh 38.6
Cc1cc(C)nc(NS(=O)(=O)c2ccc(NC(=O)c3ccc(Cl)cc3Cl)cc2)n1	none
COCCCNC(=O)CN1C(=O)c2cccnc2Sc2ccccc21	none
CNCC(O)Cn1ccc2ccccc21 (stereo not given)	none
Cn1cccc1/C=C1\C(=O)NC(=S)N(c2ccccc2F)C1=O	RBX1-CUL1 inh 94.7
COc1ccccc1NC(=O)N1CCC(C(N)=O)(N2CCCCC2)CC1	none
CCc1cc(I)ccc1NC(=O)c1cccc(F)c1	none
CCOc1cc(C2C(C(=O)c3cc4ccccc4o3)C(=O)C(=O)N2c2nnc(SCc3cccc4ccccc34)s2)ccc1O (stereo not given)	none
CC(C)c1ccc(/C=C/C(=O)NCc2ccc3c(c2)OCO3)cc1	none
COc1ccc(C(=O)Nc2nnc(CCSc3cc(Cl)ccc3Cl)s2)cc1OC	none
CCc1ccc(N2C(=O)/C(=C/c3cccn3-c3ccccc3)C(=O)NC2=S)cc1	none
CCN(CC)S(=O)(=O)c1ccc(NC(=O)Cn2ncc3c([nH]c4ccccc43)c2=O)cc1	none
CC1(C)CC(=O)C(C2(O)C(=O)c3ccccc3C2=O)C(=O)C1	none
COc1ccc(/C=C/C(=O)c2nc3ccccc3n2C)cc1OC	none
Cc1nn2c(Cc3ccccc3C)nnc2s1	none
COc1ccccc1C1CC(c2ccccc2)=NN1c1ccccc1 (stereo not given)	none
O=C(c1coc(COc2cccc3cccnc23)n1)N1CC[C@@H]2CCCC[C@H]2C1	RBX1-CUL1 inh 56.6
CN(C)c1ccc(/C=C2\N=C(c3ccccc3)N(NC(=O)c3ccccc3Br)C2=O)cc1	RBX1-CUL1 inh 40.1
CN1C(=O)C(=O)C2c3ccccc3C(=O)c3c(Cl)cc(Cl)c1c32 (stereo not given)	RBX1-CUL1 inh 32.9
O=C1/C(=C\c2ccccc2)CCC/C1=C\c1ccccc1	none
CCn1cc(Br)c(C(=O)n2cc(Br)cn2)n1	none
Cc1ccc(-c2cn3c(n2)sc2cc(C(=O)NCCCN4CCCCC4)ccc23)cc1	none
O=C(NNc1ccc(Cl)nn1)Nc1cccc(C(F)(F)F)c1	none
COc1cc(Cl)c(C)cc1NC(=O)CSc1ncc(S(=O)(=O)c2ccc(C(C)(C)C)cc2)c(=O)[nH]1	RBX1-CUL1 inh 53
CCc1ccc(CCC(=O)N2CCN(c3ccc(F)cc3)CC2)cc1	none
O=C(COC(=O)c1ccc(NC(=O)c2ccc(Cl)cc2)cc1)c1cccc([N+](=O)[O-])c1	none
Cc1ccc(-c2nc3c(c(SCC(=O)Nc4cccc(C(=O)O)c4)n2)Cc2cccc(C)c2O3)cc1	RBX1-CUL1 inh 31.5
CCCCOc1ccc(C(=O)N(Cc2ccccc2)C2CCS(=O)(=O)C2)cc1 (stereo not given)	none
CCOc1cc(/C=C2\SC(=O)N(c3ccc(Cl)cc3)C2=O)cc(Cl)c1O	none
CCc1ccccc1NC(=O)c1ccc([N+](=O)[O-])o1	none
Cc1cc(C(=O)N2CCc3[nH]nc(-c4ccc(Cl)cc4)c3C2)n(C)n1	none
CCCCSc1nc(C)cc(SCC(=O)N/N=C/c2cccc(OC)c2O)n1	none
N#CC1C(=N)Oc2c(ccc3ccccc23)C1c1ccc(OCc2ccccc2F)cc1 (stereo not given)	none
O=[N+]([O-])c1cc2c(cc1C1NN=C(c3ccccc3O)S1)OCO2 (stereo not given)	none
Cc1occc1C(=O)N(C)C(Cc1ccccc1)C1CCN(C(=O)c2n[nH]c3c2CCCC3)CC1 (stereo not given)	none
O=C1NC(=S)N(c2ccccc2F)C(=O)/C1=C/c1cccn1-c1cccc(C(=O)O)c1	RBX1-CUL1 inh 100.9
CC(C)CNC1CS(=O)(=O)CC1O (stereo not given)	none
CN=C1CC=CC=C(C(=O)/C=C/c2ccc3c(c2)OCO3)C1=O	RBX1-CUL1 inh 93.4
Cc1nc2sc(C(=O)c3ccccc3)c(N)c2c(C)c1C	none
COc1ccc(NS(=O)(=O)c2ccc(OCC(=O)NC3CCCCCC3)cc2)cc1	none
COc1ccc(Cn2c(CO)cnc2SCC(=O)Nc2ccc3c(c2)OCCO3)cc1	none
Cc1cccn2c(=O)c3cc(C(=O)NCc4cccnc4)c(=N)n(CCCO)c3nc12	none
CC(C)OC(=O)c1cc(NC(=O)CCC(=O)O)cc(C(=O)OC(C)C)c1	none
COc1cccc(/C=C2\C(=O)NC(=S)N(c3ccccc3C)C2=O)c1OC(C)C	RBX1-CUL1 inh 30.6
O=S(=O)(c1ccc(Cl)cc1)N1CCN=C1c1ccccc1	none
CC1(C)CC(=O)c2cnc(NCc3ccccc3)nc2C1	none
O=C(CSc1nc2c([nH]c3ccccc32)c(=O)n1-c1ccc(F)cc1)NCc1ccccc1	none
COc1cc(C)c(CC2=NC(=S)N(c3ccc(Cl)cc3)C2=O)cc1C(C)C	none
CCOC(=O)C1C(C)=NC(=O)NC1c1cn(-c2ccccc2)nc1-c1ccc(OC(C)C)cc1 (stereo not given)	none
COC(=O)c1cc(NC(=O)CSc2nnc(Cc3ccccc3)o2)ccc1Cl	none
O=C1c2cc(Cl)ccc2OCC1Br (stereo not given)	none
CCOc1cc(C2C(C(=O)c3cc4ccccc4o3)C(=O)C(=O)N2c2nnc(SCc3ccccc3)s2)ccc1O (stereo not given)	RBX1-CUL1 inh 65
Cc1ccc(/C=C/C(=O)Nc2nc(-c3ccc(C)c(C)c3)cs2)o1	none
Cc1ccc(NC(=O)Cn2cc(S(=O)(=O)c3ccc(F)cc3)c(=O)c3cc4c(cc32)OCO4)cc1	none
CCCNC(=O)C1CCN(S(=O)(=O)c2ccc3c(c2)CCCN3C(C)=O)CC1	none
COc1cc(Br)cc(/C=N/NC(=O)CSc2nnc(-c3ccc(C)cc3)n2C)c1O	none

High-throughput results from PubChem.
